# Results taken from PubChem BioAssay (Tox21).
# Results filed as inconclusive are left out. A call without a number means that no potency is given here. Calls of active or inactive are those of the source. Unless noted, calls come from the whole dose curve; as a rule, active = well fitted curve in the direction sought with a large enough effect in the repeat runs; inconclusive = weak or mixed curves; inactive = no such curve, though single readings can be large; an effect the other way counts as inactive or inconclusive.
# Columns and labels:
# [1] = qHTS assay to identify small molecule antagonists of the estrogen related receptor (ERR) signaling pathway - cell viability counter screen (AID 1224818);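 note: series mostly up to about 46 µM; viability measured after 17.5 h of compound exposure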
# Summary of the method: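 Here, ERR cells are plated at 2,000 cells per well, allowed 6 h to attach, and treated with compounds in DMSO for 17.5 h at 37 C. CellTiter-Fluor is then added and fluorescence read after 30 min.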
# [2] = qHTS assay to identify small molecule antagonists of the estrogen related receptor (ERR) signaling pathway (AID 1224819; note: nearly all actives have a fitted effect of over 50% in size; note: potency is the fitted concentration of half-maximal effect)
# Summary of the method: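 LOPAC library screened for antagonism as reduced One-Glo luminescence in ERR reporter cells (2,000/well). Compounds were added after 6 h pre-incubation and left 18 h at 37C; reading followed a 30 min room-temperature reagent step.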
# [3] = qHTS assay to identify small molecule agonists of the estrogen related receptor (ERR) signaling pathway (AID 1224820)
# Summary of the method: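 Quantitative HTS of the LOPAC library used NTP ERR reporter cells treated 18 h at 37 C. Signal is luminescence after One-Glo addition and a 30 min room-temperature incubation.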
# [4] = test system: estrogen-related receptor alpha (ERRalpha) with PGC-1alpha coactivator, human; test: qHTS assay to identify small molecule antagonists of the estrogen related receptor signaling pathway with the pleiotropic PPARgamma coactivator (PGC) (AID 1224821; calls by dose curve; note: nearly all actives have a fitted effect of over 50% in size; note: potency is the fitted concentration of half-maximal effect)
# Summary of the method: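 Quantitative HTS for antagonism: PGC/ERR cells received compounds after 6 h attachment and were incubated 18 h at 37 C, with luminescence (One-Glo) as the endpoint.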
# [5] = qHTS assay to identify small molecule antagonists of the estrogen related receptor signaling pathway with the pleiotropic PPARgamma coactivator (PGC) cell viability counter screen (AID 1224822;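 note: series mostly up to about 46 µM; viability read after 17.5 h compound exposure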)
# Summary of the method: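 qHTS format, DMSO compound stocks pin-transferred onto PGC/ERR cells 6 h after plating; 17.5 h exposure at 37 C, then CellTiter-Fluor fluorescence.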
# [6] = qHTS assay to identify small molecule agonists of the estrogen related receptor signaling pathway with the pleiotropic PPARgamma coactivator (PGC) (AID 1224823)
# Summary of the method: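 Cell-based luciferase assay in the NTP-supplied PGC/ERR line, 2,000 cells/well; 18 h compound exposure at 37 C, luminescence after One-Glo.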
SMILES,Potency [1],Potency [2],Potency [3],Potency [4],Potency [5],Potency [6]
O=C1OC(=O)C2C3CCC(O3)C12 (configuration not stated),inactive,inactive,inactive,inactive,inactive,inactive
COc1ccc2c(c1)CCC1C2CC[C@@]2(C)C1CC[C@@H]2NCCCCCCN1C(=O)C=CC1=O (some centres not stated),inactive,inactive,inactive,inactive,inactive,inactive
O=C(O)C1CCCN(CCC=C(c2ccccc2)c2ccccc2)C1 (configuration not stated),inactive,inactive,inactive,inactive,inactive,inactive
CCCN(CCc1ccccc1)C1CCc2c(O)cccc2C1 (configuration not stated),inactive,inactive,inactive,inactive,inactive,inactive
O=C(O)C1CCNCC1,inactive,inactive,inactive,inactive,inactive,inactive
Nc1nc2c(ncn2[C@@H]2O[C@H](CO)[C@@H](O)[C@@H]2O)c(=O)[nH]1,inactive,inactive,inactive,inactive,inactive,inactive
NC(Cc1cccc(-c2ccccc2CP(=O)(O)O)c1)C(=O)O (configuration not stated),inactive,inactive,inactive,inactive,inactive,inactive
O=c1onc2n1-c1cc(Br)ccc1OC2,inactive,inactive,inactive,inactive,inactive,inactive
COc1cc(CC(=O)O)ccc1O,inactive,inactive,inactive,inactive,,inactive
C=C1C[C@@]23CC[C@H]4[C@@](C)(CCC[C@@]4(C)C(=O)OC4OC(CO)C(O)C(O)C4O)[C@@H]2CC[C@]1(OC1OC(CO)C(O)C(O)C1OC1OC(CO)C(O)C(O)C1O)C3 (some centres not stated),inactive,inactive,inactive,inactive,,inactive
CC(=O)SCC[N+](C)(C)C,inactive,inactive,inactive,inactive,,inactive
NCC1OC(OC2C(O)[C@@H](OC3C(O)C(N)CC(N)C3OC3OC(CO)C(O)C(O)C3N)O[C@@H]2CO)C(N)C(O)C1O (some centres not stated),inactive,inactive,inactive,inactive,,inactive
O=C1C(SCCO)=C(SCCO)C(=O)c2ccccc21,inactive,9.08 µM (active),inactive,18.8 µM (active),,inactive
NCCCCN,inactive,inactive,inactive,inactive,,inactive
NC1(C(=O)O)CCc2cc(C(=O)O)ccc21 (configuration not stated),inactive,inactive,inactive,inactive,,inactive
N#Cc1cc2nc(O)c(O)nc2cc1[N+](=O)[O-],inactive,inactive,inactive,inactive,,inactive
CCCn1c(=O)c(C)cn2nc(N)nc12,inactive,inactive,inactive,,inactive,inactive
C#C[C@]1(O)CC[C@H]2[C@@H]3CCC4=Cc5oncc5CC4(C)[C@H]3CCC21C (some centres not stated),inactive,16.8 µM (active),inactive,19.6 µM (active),,inactive
O=C(c1cc(O)c(O)c([N+](=O)[O-])c1)c1ccccc1F,inactive,25.6 µM (active),inactive,22.8 µM (active),,inactive
CCCCCCC(=O)OC1CC(C)(C)NC(C)(C)C1,inactive,inactive,inactive,inactive,,inactive
Cn1cc(C(=O)OCC2CCN(CCNS(C)(=O)=O)CC2)c2ccccc21,inactive,inactive,inactive,inactive,inactive,inactive
COc1cc(C(O)CO)ccc1OS(=O)(=O)O (configuration not stated),inactive,inactive,inactive,inactive,,inactive
Brc1c(Br)c(Br)c2[nH]cnc2c1Br,inactive,19.6 µM (active),inactive,6.94 µM (active),,inactive
CCCN(CC1CC1)c1nc(C)nc(Nc2c(Cl)cc(Cl)cc2Cl)c1Cl,inactive,inactive,inactive,,inactive,inactive
CCCCCCCC/C=C\CCCCCCCC(=O)NCCO,inactive,inactive,inactive,inactive,,inactive
Fc1ccc(CN(C2=NCCN2)c2c(Cl)cccc2Cl)cc1,inactive,inactive,inactive,inactive,inactive,inactive
CCN(CC)CCNC(=O)c1ccc(NS(C)(=O)=O)cc1,inactive,inactive,inactive,inactive,,inactive
O=C(c1ccc(OCCCc2cnc[nH]2)cc1)C1CC1,inactive,inactive,inactive,inactive,inactive,inactive
N[C@@H](CCCC(=O)O)C(=O)O,inactive,inactive,inactive,inactive,inactive,inactive
